# A selection: hits, their analogues and other compounds. The true share with any hit is near 10%.
# HEK cytotox: Cytotoxic Profiling in HEK 293 Cell Line of Diverse Libraries Using Quantitative High-Throughput Screening; AID 1345083, 2018; Potency, µM (doses to about 115 µM), inactives show at the top dose activity change, negative = cytotoxicity, usual class: inhibitors; 94,000 tested, 6.6% active; HEK 293 viability, ATP luminescence (CellTiter-Glo), 48-72 h; note: nearly all actives have a fitted effect of over 60% in size
#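 Read-out: CellTiter-Glo ATP luminescence. Cells: HEK 293, 250 cells/well. Exposure: 48 or 72 hr, 37 degree Celsius.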
# Luciferase inh: Firefly luciferase inhibition profiling of diverse chemical library using quantitative high-throughput screening; Potency, µM (series often up to 115 µM), usual class: inhibitors; Luciferin 4-monooxygenase (Photinus pyralis), P08659; purified P. pyralis luciferase, luminescence, biochemical; 76,000 tested, 2.5% active; AID 1347043, 2019; note: nearly all actives have a fitted effect of over 65% in size
# Target sequence (P08659 whole entry, looked up): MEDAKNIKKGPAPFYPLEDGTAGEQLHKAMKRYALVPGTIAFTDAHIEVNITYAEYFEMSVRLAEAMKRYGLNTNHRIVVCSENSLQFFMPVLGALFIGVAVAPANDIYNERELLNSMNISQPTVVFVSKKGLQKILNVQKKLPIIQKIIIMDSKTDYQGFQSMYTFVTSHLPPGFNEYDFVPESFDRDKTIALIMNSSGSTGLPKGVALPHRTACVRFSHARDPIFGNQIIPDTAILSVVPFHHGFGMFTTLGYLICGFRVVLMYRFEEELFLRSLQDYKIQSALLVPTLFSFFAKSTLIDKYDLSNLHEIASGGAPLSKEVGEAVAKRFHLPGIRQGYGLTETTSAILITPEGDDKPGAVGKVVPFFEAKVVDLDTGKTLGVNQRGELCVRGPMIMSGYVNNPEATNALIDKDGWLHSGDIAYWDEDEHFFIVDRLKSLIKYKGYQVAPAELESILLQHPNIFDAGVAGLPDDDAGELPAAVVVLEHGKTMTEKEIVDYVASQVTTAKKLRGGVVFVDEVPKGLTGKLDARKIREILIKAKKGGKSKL
#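 Cell-free enzyme assay, 10nM P. pyralis luciferase, luciferin and ATP each at 10uM. Inhibition profiled over a 6-point titration, read as luminescence.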
# GPT2 inhibitor: Primary qHTS assay for inhibitors of Glutamate pyruvate transaminase 2 (GPT2). Alanine aminotransferase 2 (Homo sapiens), Q8TD30. 100,000 tested, 0.25% active. Potency, µM (top dose mostly 57.7 µM), inactives show at the top dose activity change, negative = inhibition, actives largely listed as inhibitors. Recombinant GPT2, coupled pyruvate oxidase/HRP Amplex Red fluorescence; note: nearly all actives have a fitted effect of over 60% in size
#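 Fluorescence read-out: pyruvate from GPT2 turnover coupled to pyruvate oxidase, HRP and Amplex Red (0.2mM ThPP, 0.2U/mL PO and HRP, 50uM Amplex final). Substrates 250uM a-KG, 2mM L-alanine; enzyme 10ng/uL; 30 min RT.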
# NIH3T3 tox: Cytotoxic Profiling in NIH 3T3 Cell Line of Diverse Libraries Using Quantitative High-Throughput Screening. NIH 3T3 viability, CellTiter-Glo ATP luminescence, 48-72 h. Potency, µM (doses to about 96.7 µM), inactives show top-dose activity change, negative = cytotoxicity, most hits filed as inhibitors. 94,000 tested, 4.3% active; note: nearly all actives have a fitted effect of over 55% in size
#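 First NIH 3T3 cells are plated at 400 cells/well; next compound is pinned in; then plates incubate 48 or 72 hr at 37 °C; finally CellTiter-Glo is added and luminescence read after 10 min.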
# hNpr1 antagonist: Natriuretic polypeptide receptor (hNpr1) antagonism - Primary qHTS | HEK293 hNpr1 GloSensor cGMP, ANP-stimulated luminescence | Atrial natriuretic peptide receptor 1 (Homo sapiens), P16066 | AID 1347048, 2019 | Potency, µM (top dose mostly 46.3 µM), without a hit: at the highest dose activity change, negative = inhibition, most hits filed as inhibitors | 76,000 tested, 1.6% active; calls by dose curve; note: nearly all actives have a fitted effect of over 60% in size
#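 Compound pre-incubated 30 min at room temperature on GloSensor-loaded HEK293 cells stably carrying hNpr1 and the pGS-40F cGMP biosensor. Stimulation uses hNppA at 0.1 nM final; luminescence is taken at baseline and 20 min post-agonist.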
# * marks the source's active call; other numbers are inactive results; i = inactive; ? = inconclusive; · = no result shown; [ ] = dose if it differs, or a comment. Unless noted, calls come from the whole dose curve; as a rule, active = well fitted curve in the direction sought with a large enough effect; inconclusive = small, poorly fitted or top-dose-only effect, or another doubt; inactive = no such curve, though single readings can be large; an effect the other way counts as inactive or inconclusive. % is set by controls: 0 for no effect and ±100 for the full control effect; potency is the fitted concentration of half-maximal effect.
SMILES,HEK cytotox,Luciferase inh,GPT2 inhibitor,NIH3T3 tox,hNpr1 antagonist
Clc1cccc(-c2cnc([C@@H]3COCCN3Cc3ncc[nH]3)[nH]2)c1,-9.6%[172 µM],i,-8.9%[88.5 µM],-1.0%[138 µM],1.5%[70.6 µM]
COc1ccc(-c2noc(CC3CCN(C(=O)c4cc(OC)c(OC)c(OC)c4)CC3)n2)cc1,?,i,2.6%,12.6µM*,?
CC1(COc2ccccc2)COc2ccc(C(=O)NCCc3ccccc3)cc2N1 (stereo not given),?,i,?,?,-5.1%[70.6 µM]
CCCN1CCC2(CCN([S+](=O)([O-])c3c(C)noc3C)CC2)Oc2ccccc21,?,i,i,?,0.0%
O=C(NC1CCN(c2cc(-c3ccccc3)[nH]n2)CC1)c1cccc(Cl)c1,28.2µM*,i,1.3%,?,0.0%
Cc1noc(-c2cccc(OC3CN(C(=O)NCC(C)C)C3)c2)n1,-17.1%,i,i,-15.0%,-6.6%
COc1ccccc1NC(=O)N1C[C@@H]2C[C@H](C1)c1c(-c3ccc(NC(C)=O)cc3)ccc(=O)n1C2,-3.2%,i,i,-12.3%,-3.5%
CCN1c2cc(C(=O)Nc3cccc(C(F)(F)F)c3)ccc2C(=O)N2CCCCC21 (stereo not given),28.2µM*,i,-8.6%,?,0.0%
CNC(=O)CCn1ncc2cc(OCc3ccccc3-c3ccc(F)cc3F)ccc21,79.4µM*,?,?,?,-1.5%[70.6 µM]
CC(=O)Nc1ccc(-c2ccc(=O)n3c2[C@@H]2C[C@@H](CN(C(=O)Nc4cccc(C#N)c4)C2)C3)cc1,31.6µM*,i,1.0%,2.6%,4.4%
COc1ccc(C(=O)Nc2ccc(-c3noc([C@@H]4CCCN4Cc4ccc(Cl)cc4)n3)cn2)cc1,?,i,-14.2%,?,?
Cc1cc(C)c2[nH]c(C(=O)N3CCN(Cc4ccccc4)C(=O)C3C)c(C)c2c1 (stereo not given),35.5µM*,i,-2.4%[11.5 µM],25.1µM*,4.9%
CC(C)(O)c1cc(CC2(NCc3ccc(OC(F)(F)F)cc3)COC2)no1,?,i,-14.9%[88.5 µM],?,3.5%[70.6 µM]
Cc1ccc(C2Cn3nnc(C(=O)N4CCC(C(=O)NC5CCCCCC5)CC4)c3CO2)cc1 (stereo not given),?,?,-2.7%,-25.8%,-11.7%
CCC1(C(=O)NCc2ccc(C)o2)CCCCC(=O)N1 (stereo not given),-4.7%,i,i,4.6%,-11.9%
COCCNc1ncc(-c2ccc(OC)cc2)c2c1OCC2,?,44.7µM*,-1.3%[88.5 µM],?,5.1%[70.6 µM]
COc1ccc(-c2ccc3ncc(Nc4ccncc4)n3n2)cn1,100µM*,i,-14.1%[88.5 µM],?,-2.9%[70.6 µM]
O=C(Nc1cccc(-c2nnc3n2CCCC3)c1)c1cc(C2CC2)[nH]n1,-7.2%,20µM*,i,-23.6%,?
CC1CCC2(CC1)NC(=O)N(CC(=O)Nc1ccc(F)c(Cl)c1)C2=O (stereo not given),-27.1%,i,i,-8.3%,3.9%
COc1ccc(Nc2ccnc(N3CCC(NC(=O)C4CCCC4)CC3)n2)cc1,50.1µM*,·,-2.3%,?,·
O=C(Cc1ccc(Cl)cc1)Nc1cccc(-c2nnc3n2CCCC3)c1,50.1µM*,i,?,?,-21.5%
Cc1cc(-n2c(=O)[nH]c(=O)n(C)c2=O)ccc1Oc1ccc(SC(F)(F)F)cc1,·,·,i,·,·
COCCn1c(C)nnc1-c1cc(Nc2cccc(OC)c2)ccn1,?,i,i,?,-4.6%[70.6 µM]
O=C(Cn1ccc2ccccc2c1=O)N1CCCOC(Cn2cccn2)C1 (stereo not given),-5.0%,i,?,1.7%,3.3%
CCOCC1(C)COc2ccc(C(=O)Nc3ccccn3)cc2N1 (stereo not given),?,15.8µM*,-2.8%[88.5 µM],?,?
SMILES,HEK cytotox,Luciferase inh,GPT2 inhibitor,NIH3T3 tox,hNpr1 antagonist
COc1cccc(-c2ccc(C(=O)N3CCC(N[S+](=O)([O-])c4cccc(C(F)(F)F)c4)CC3)cc2)c1,11.2µM*,·,-4.0%,?,·
Cc1ccc([S+](=O)([O-])N2CCCC(C(=O)N3CCC(N4CCOCC4=O)CC3)C2)cc1 (stereo not given),-14.7%,·,i,?,·
COC(=O)[C@@H]1Cc2c([nH]c3ccccc23)[C@H]2C[C@@H](NCCN3CCOCC3)C[C@@H](c3ccc(OC(F)(F)F)cc3)N21,25.1µM*,i,i,22.4µM*,4.6%
O=C(C1CCCC1)N1CCN(c2nccc(Nc3ccccc3Cl)n2)CC1,?,·,i,14.1µM*,·
COc1ccc(-c2cc(-c3c(C)noc3C)c3cncn3c2)cc1OC,?,i,?,22.4µM*,-6.0%[70.6 µM]
CC1Oc2ccc(NC(=O)c3ccc(Cl)cc3)cc2CN(C(C)C)C1=O (stereo not given),?,i,i,39.8µM*,?
Cc1ccc(C(=O)NCc2nnc3c(-c4nc(C(C)C)no4)cccn23)cc1C,-10.2%,i,i,-12.1%,-5.0%
O=C(O)COc1ccc(-c2nccc3c2C(=O)N(Cc2ccccc2)CC(COc2ccc(Cl)cc2)O3)cc1 (stereo not given),0.4%,50.1µM*,-14.1%,?,0.3%
COc1ccc(Nc2ccnc(N3CCC(N[S+](C)(=O)[O-])CC3)n2)cc1,?,·,-2.3%,-27.0%,·
COc1ccc(-c2cc(C(=O)NCc3ccnc(N)c3)c3c(c2)ncn3C)cc1,?,i,-6.1%[88.5 µM],?,-7.6%[70.6 µM]
CC(NC(=O)c1ccccc1N)C(=O)O (stereo not given),·,·,i,·,·
CCN1c2cc(C(=O)Nc3ccc(Cl)cc3)ccc2C(=O)N2CCCCC21 (stereo not given),?,i,-9.3%,?,-1.3%
Cc1ccc(Cn2c(C3CCN(C(=O)c4ccc(C(C)(C)C)cc4)CC3)n[nH]c2=O)cc1,25.1µM*,i,-9.3%,28.2µM*,?
COc1cccc(CN2Cc3nc(OCc4ccc(F)cc4)ccc3OCC2=O)c1,100µM*,i,i,?,?
COc1ccc(C(C)NC(=O)c2cc3c(N4CCCC4)nc(C)cn3n2)cc1OC (stereo not given),?,i,0.1%,-18.1%,5.3%
Cc1noc(C)c1Cc1ccc(C(=O)N2CCC(C)(c3noc(-c4cccnc4)n3)CC2)o1,?,i,i,31.6µM*,-22.7%
CCNC(=O)N1CCCC1C(=O)Nc1ccccc1-c1ccc(OC)cc1 (stereo not given),1.0%,i,-13.7%,-4.0%,5.6%
Cc1ccc(C(=O)NC2CCCN(c3cc(-c4ccccc4)[nH]n3)C2)cc1F (stereo not given),?,i,-1.3%,?,-18.1%
COc1ccc(NC(=O)Cn2c(N3CCc4ccccc4C3)nc(C)cc2=O)cc1Cl,39.8µM*,i,i,35.5µM*,-6.1%
c1coc(CN2CC(Oc3ccc(-c4noc(-c5ccncc5)n4)cc3)C2)c1,17.8µM*,3.98µM*,i,?,11.2µM*
CN(C)Cc1cn(C[C@H]2C[C@@H](NC(=O)Nc3ccc4c(c3)OCCO4)[C@H](O)[C@@H]2O)nn1,1.7%,i,4.9%,5.0%,2.8%
